The record followed here is PubChem BioAssay (NCI).

The panel holds about 83,000 compounds, 20% with a hit somewhere; the sample as a whole holds those more often.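 A percent growth of 40 corresponds to 60% growth inhibition; 0 means no net growth; -100 means all cells died. Active threshold: below 10.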 Unmarked numbers belong to inactive results. The source made the active and inactive calls.

The first assay relates to SF-295 CNS. Nature of the assay: NCI-60 one-dose screen, 48 h (100 = growth as untreated, 0 = no growth, -100 = all killed). Conditions: 10 µM unless noted.
On to `Cc1cc(-c2nc3ccccc3s2)ccc1NC(=O)COc1ccc(Cl)cc1`, for which the growth is 120%.
Same read-out and setting: the value for `C[C@H](CCC(=O)O)[C@H]1CC[C@H]2[C@@H]3CC[C@@H]4/C(=C\c5ccco5)C(=O)/C(=C\c5ccco5)C[C@]4(C)[C@H]3CC[C@]12C` was 70.6%; that for `COc1cc2c(c(OC)c1OC)-c1ccc(N=NC(N)=S)c(=O)cc1[C@@H](NC(C)=O)CC2` was 6.76% (active); that for `c1ccc(CSc2ncnc3nc[nH]c23)nc1` was 104%.
In the case of `CC(=O)Nc1ccc2c(c1)c(NC(C)=O)nn2C(=O)Nc1ccc(Cc2ccccc2)cc1`, the growth was 54%.
Regarding `COc1cc2c(=O)n(CC3CCCCC3)c3c4cc[nH]c4ncc3c2cc1OC`, the growth is 42.9%.
Still for that read-out and setting: the value for `COC1/C=C\OC2(C)Oc3c(C)c(O)c4c(O)c(c(CN(C)CCO)c(O)c4c3C2=O)NC(=O)/C(C)=C\C=C/C(C)C(O)C(C)C(O)C(C)C(OC(C)=O)C1C` (stereo unspecified) was 113%; that for `Cc1cc(N/N=C/c2nc(-c3ccc(Cl)cc3)oc2C)c2cc(Cl)ccc2n1` was 98.6%; that for `C=C1CC[C@@H]2[C@](C)(COC(C)=O)[C@H](OC(C)=O)CC[C@@]2(C)[C@@H]1CC(NCc1ccc(F)cc1)C1=CCOC1=O` (stereo partly specified) was 96.1%.
Still for that read-out and setting: the value for `Cn1c2c(Cl)c(Cl)ccc2c2ccn3c(=O)c4ccccc4nc3c21` was 102%; that for `CCOC(=O)Cc1cnn(C)c1NC(=O)c1ccc(Cl)cc1NC(C)=O` was 101%.
On the same count and under the same terms, the value for `COc1ccc(-c2cc(NC(=O)Nc3ccc(O)cc3)no2)cc1` was 58.9%.
For the molecule `S=c1[nH]nc(CSc2ncnc3c2c(-c2ccccc2)cn3-c2ccc(Cl)cc2)o1`, the growth is 102%.
Still for that read-out and setting: as for `COc1c(Cl)cc(Cl)cc1Cl`, the figure is 103%; as for `COc1ccc(-c2nn(-c3ccccc3)cc2/C=C/C(=O)OCc2cn(-c3ccc(F)c(Cl)c3)nn2)cc1`, 97.3%; as for `COc1ccc2c(c1)C(=O)/C(=C/c1cccc(OCC(=O)Nc3nc4c(s3)CCCC4)c1)O2`, 52.1%.
Same read-out and setting: as for `CCN(CC)CC(C)Nc1ccc([N+](=O)[O-])c2sc3ccccc3c(=O)c12` (stereo unspecified), the figure is 25%; as for `Cc1nn(-c2ccccc2)c2nc(C)n(-c3ccc(Br)cc3)c(=O)c12`, 4.98% (active).
The same measure, in the same setting: the value for `OC(c1cc(-c2ccccc2)nc2ccc(Cl)cc12)C1CCCCN1` (stereo unspecified) was 96.2%; that for `COc1ccc(S(=O)(=O)NCCNc2nccc(-c3c(-c4cccc([N+](=O)[O-])c4)nc4sccn34)n2)cc1` was 90.6%.
Regarding `COc1ccc(Cl)cc1Nc1nc(C(F)(F)F)ccc1C(=O)N/N=C/c1cccnc1`, the growth was 81.6%.
For the molecule `COc1ccc(-c2nn(-c3ccccc3)cc2/C=C2\SC(=O)NC2=O)cc1`, the growth was 92%.
Consider `Cc1ccc2c(c1)C(=O)c1c-2c(OCCCN(C)C)nc2ccccc12`, for which the growth was 60%.
Same read-out and setting: the value for `Cc1ccc(-c2nc(/C=N/Nc3cc(C)nc4ccc(Br)cc34)c(C)o2)cc1` was 85.7%; that for `CCCCNP1(NCCCC)=NP(NCCCC)(NCCCC)=NP(NCCCC)(NCCCC)=NP(NCCCC)(NCCCC)=N1` was -25% (active); that for `COc1ccc(-n2cc(-c3ccccc3)c3c(SCC(=O)N/N=C/c4ccc([N+](=O)[O-])cc4)ncnc32)cc1` was 105%.
As for `Nc1cccc(-c2nc3sccn3c2-c2ccnc(NCCCNS(=O)(=O)c3ccc(C(F)(F)F)cc3)n2)c1`, the growth is -11.3% (active).
In the case of `CCN(CC)CC(O)c1cc(-c2ccc(Cl)cc2)nc2c(C)c(Cl)ccc12` (stereo unspecified), the growth was -76.8% (active).
As for `O=C1/C(=C/c2ccc(F)cc2)CN(C(=O)CCN2CCC(=NO)CC2)C/C1=C\c1ccc(F)cc1`, the growth was -28.9% (active).
Take `CC(C)C1=C[C@@]23CC[C@@H]4[C@](C)(CCC[C@@]4(C)C(=O)OCC#CCN4CCCC4)[C@H]2C[C@@H]1[C@H]1C(=O)OC(=O)[C@H]13`: the growth was 97.3%.
With `Cc1ccc2c(c1)C(=O)/C(=C/c1ccc(OCC(=O)c3ccccc3)cc1)O2`, the growth is 78.8%.
With `Cc1ccc2c(c1)n([O-])c1cc(Cl)ccc1[n+]2=O`, the growth is 109%.
Regarding `COc1ccccc1/C=C(/C(=O)c1ccccc1)c1ccccc1`, the growth was 104%.
Still for that read-out and setting: as for `COc1nc2c(cc1S(=O)(=O)c1ccccc1)CCc1c-2cnn1-c1ccc(Cl)cc1`, the figure is 88.3%; as for `CNc1cc2nc3cc(NC)c(C)cc3cc2cc1C`, 10%.
The same measure, in the same setting: as for `Nc1c(C(=O)Nc2ccccc2)sc2nc3c(cc12)CN(CCc1ccccc1)CC3`, the figure is 103%.
The same measure, in the same setting: as for `CC(C)[C@@H]1CC[C@]2(C(=O)NCCCCN=C(N)N)CC[C@]3(C)[C@H](CC[C@@H]4[C@@]5(C)CCC(=O)C(C)(C)[C@@H]5CC[C@]43C)[C@@H]12`, the figure is 102%; as for `CCOC(=O)c1cnc2ccc(Br)cc2c1Nc1cccc(S(=O)(=O)NC)c1`, 94.2%.

A further assay has as its system SF-539 CNS. The assay is described as above. To be noted: 10 µM unless noted.
As for `Cc1cc(-c2nc3ccccc3s2)ccc1NC(=O)COc1ccc(Cl)cc1`, the growth is 105%.
The same measure, in the same setting: the value for `C[C@H](CCC(=O)O)[C@H]1CC[C@H]2[C@@H]3CC[C@@H]4/C(=C\c5ccco5)C(=O)/C(=C\c5ccco5)C[C@]4(C)[C@H]3CC[C@]12C` was 76.3%; that for `COc1cc2c(c(OC)c1OC)-c1ccc(N=NC(N)=S)c(=O)cc1[C@@H](NC(C)=O)CC2` was 1.01% (active).
On the same count and under the same terms, the value for `c1ccc(CSc2ncnc3nc[nH]c23)nc1` was 99.5%; that for `CC(=O)Nc1ccc2c(c1)c(NC(C)=O)nn2C(=O)Nc1ccc(Cc2ccccc2)cc1` was 80.9%; that for `COc1cc2c(=O)n(CC3CCCCC3)c3c4cc[nH]c4ncc3c2cc1OC` was -7.56% (active).
Regarding `COC1/C=C\OC2(C)Oc3c(C)c(O)c4c(O)c(c(CN(C)CCO)c(O)c4c3C2=O)NC(=O)/C(C)=C\C=C/C(C)C(O)C(C)C(O)C(C)C(OC(C)=O)C1C` (stereo unspecified), the growth is 91.1%.
On the same count and under the same terms, the value for `Cc1cc(N/N=C/c2nc(-c3ccc(Cl)cc3)oc2C)c2cc(Cl)ccc2n1` was 69.5%.
On the same count and under the same terms, the value for `C=C1CC[C@@H]2[C@](C)(COC(C)=O)[C@H](OC(C)=O)CC[C@@]2(C)[C@@H]1CC(NCc1ccc(F)cc1)C1=CCOC1=O` (stereo partly specified) was 64.4%; that for `Cn1c2c(Cl)c(Cl)ccc2c2ccn3c(=O)c4ccccc4nc3c21` was 95.7%.
The same measure, in the same setting: the value for `CCOC(=O)Cc1cnn(C)c1NC(=O)c1ccc(Cl)cc1NC(C)=O` was 101%.
With `COc1ccc(-c2cc(NC(=O)Nc3ccc(O)cc3)no2)cc1`, the growth was 69.5%.
As to `S=c1[nH]nc(CSc2ncnc3c2c(-c2ccccc2)cn3-c2ccc(Cl)cc2)o1`, the growth was 94.7%.
Turning to `COc1c(Cl)cc(Cl)cc1Cl`, the growth was 111%.
Same read-out and setting: as for `COc1ccc(-c2nn(-c3ccccc3)cc2/C=C/C(=O)OCc2cn(-c3ccc(F)c(Cl)c3)nn2)cc1`, the figure is 98.7%; as for `COc1ccc2c(c1)C(=O)/C(=C/c1cccc(OCC(=O)Nc3nc4c(s3)CCCC4)c1)O2`, -83.2% (active); as for `CCN(CC)CC(C)Nc1ccc([N+](=O)[O-])c2sc3ccccc3c(=O)c12` (stereo unspecified), 29.5%.
As for `Cc1nn(-c2ccccc2)c2nc(C)n(-c3ccc(Br)cc3)c(=O)c12`, the growth is -5.52% (active).
Still for that read-out and setting: the value for `OC(c1cc(-c2ccccc2)nc2ccc(Cl)cc12)C1CCCCN1` (stereo unspecified) was 67.5%; that for `COc1ccc(S(=O)(=O)NCCNc2nccc(-c3c(-c4cccc([N+](=O)[O-])c4)nc4sccn34)n2)cc1` was 99.3%.
On the same count and under the same terms, as for `COc1ccc(Cl)cc1Nc1nc(C(F)(F)F)ccc1C(=O)N/N=C/c1cccnc1`, the figure is 45.9%; as for `COc1ccc(-c2nn(-c3ccccc3)cc2/C=C2\SC(=O)NC2=O)cc1`, 96.8%; as for `Cc1ccc2c(c1)C(=O)c1c-2c(OCCCN(C)C)nc2ccccc12`, 14.4%.
The same measure, in the same setting: the value for `Cc1ccc(-c2nc(/C=N/Nc3cc(C)nc4ccc(Br)cc34)c(C)o2)cc1` was 71.3%.
Regarding `CCCCNP1(NCCCC)=NP(NCCCC)(NCCCC)=NP(NCCCC)(NCCCC)=NP(NCCCC)(NCCCC)=N1`, the growth was 34%.
Same read-out and setting: the value for `COc1ccc(-n2cc(-c3ccccc3)c3c(SCC(=O)N/N=C/c4ccc([N+](=O)[O-])cc4)ncnc32)cc1` was 97.9%.
Still for that read-out and setting: as for `Nc1cccc(-c2nc3sccn3c2-c2ccnc(NCCCNS(=O)(=O)c3ccc(C(F)(F)F)cc3)n2)c1`, the figure is 16.5%.
Same read-out and setting: the value for `CCN(CC)CC(O)c1cc(-c2ccc(Cl)cc2)nc2c(C)c(Cl)ccc12` (stereo unspecified) was -98.6% (active); that for `O=C1/C(=C/c2ccc(F)cc2)CN(C(=O)CCN2CCC(=NO)CC2)C/C1=C\c1ccc(F)cc1` was -63% (active); that for `CC(C)C1=C[C@@]23CC[C@@H]4[C@](C)(CCC[C@@]4(C)C(=O)OCC#CCN4CCCC4)[C@H]2C[C@@H]1[C@H]1C(=O)OC(=O)[C@H]13` was 92.1%.
With `Cc1ccc2c(c1)C(=O)/C(=C/c1ccc(OCC(=O)c3ccccc3)cc1)O2`, the growth was 92.9%.
On to `Cc1ccc2c(c1)n([O-])c1cc(Cl)ccc1[n+]2=O`, for which the growth is 107%.
The same measure, in the same setting: the value for `COc1ccccc1/C=C(/C(=O)c1ccccc1)c1ccccc1` was 106%.
Turning to `COc1nc2c(cc1S(=O)(=O)c1ccccc1)CCc1c-2cnn1-c1ccc(Cl)cc1`, the growth is 100%.
On the same count and under the same terms, the value for `CNc1cc2nc3cc(NC)c(C)cc3cc2cc1C` was 10.4%; that for `Nc1c(C(=O)Nc2ccccc2)sc2nc3c(cc12)CN(CCc1ccccc1)CC3` was 95.3%.
Still for that read-out and setting: the value for `CC(C)[C@@H]1CC[C@]2(C(=O)NCCCCN=C(N)N)CC[C@]3(C)[C@H](CC[C@@H]4[C@@]5(C)CCC(=O)C(C)(C)[C@@H]5CC[C@]43C)[C@@H]12` was 69.5%.
Still for that read-out and setting: the value for `CCOC(=O)c1cnc2ccc(Br)cc2c1Nc1cccc(S(=O)(=O)NC)c1` was 98.2%.
